Changes are numbered by the printed parent chain; changes in the protein carry UniProt numbers. Whole data set: some 16,000 sequences, median “ka relative to ugcaugu” near 0.096, cut for the highest 2% near 0.35. Many of the other results were omitted from the sample, so the highest values are more common in it than they were.
T1: RBFOX1 RRM RbFoxmut (Fox-RRM*) (Homo sapiens, UniProt Q9NWB1 109-208, R118D;E147R;N151S;E152T)
T1 sequence: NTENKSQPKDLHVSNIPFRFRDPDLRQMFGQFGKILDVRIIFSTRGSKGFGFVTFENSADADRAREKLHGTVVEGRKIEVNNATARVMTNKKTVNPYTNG

B1: ACUUAUG (DNA:RNA)
RNA: GGGAGACCGGAAUUCAGAUUGUCCACUUAUGUUAAAUCCCGUCGUAGCCACCA
DNA 1: CAATCTGAATTCCGGTCTCCC
DNA 2: TGGTGGCTACGACGGGATT
B2: UCCAUGA (DNA:RNA)
RNA: B1 RNA with A25U, U27C, U28A, A29U, U30G, G31A
DNA 1: CAATCTGAATTCCGGTCTCCC
DNA 2: TGGTGGCTACGACGGGATT
B3: GGAGUCA (DNA:RNA)
RNA: GGGAGACCGGAAUUCAGAUUGUCCGGAGUCAUUAAAUCCCGUCGUAGCCACCA
DNA 1: CAATCTGAATTCCGGTCTCCC
DNA 2: TGGTGGCTACGACGGGATT
B4: CCAACAG (DNA:RNA)
RNA: B1 RNA with A25C, U27A, U28A, A29C, U30A
DNA 1: CAATCTGAATTCCGGTCTCCC
DNA 2: TGGTGGCTACGACGGGATT
B5: ACGGAGA (DNA:RNA)
RNA: B1 RNA with U27G, U28G, U30G, G31A
DNA 1: CAATCTGAATTCCGGTCTCCC
DNA 2: TGGTGGCTACGACGGGATT
B6: GAUCACA (DNA:RNA)
RNA: B3 RNA with G26A, A27U, G28C, U29A
DNA 1: CAATCTGAATTCCGGTCTCCC
DNA 2: TGGTGGCTACGACGGGATT
B7: GAUCCGG (DNA:RNA)
RNA: B1 RNA with A25G, C26A, U28C, A29C, U30G
DNA 1: CAATCTGAATTCCGGTCTCCC
DNA 2: TGGTGGCTACGACGGGATT
B8: CUUCGGA (DNA:RNA)
RNA: B1 RNA with A25C, C26U, U28C, A29G, U30G, G31A
DNA 1: CAATCTGAATTCCGGTCTCCC
DNA 2: TGGTGGCTACGACGGGATT
B9: AUGUCCC (DNA:RNA)
RNA: B1 RNA with C26U, U27G, A29C, U30C, G31C
DNA 1: CAATCTGAATTCCGGTCTCCC
DNA 2: TGGTGGCTACGACGGGATT
B10: AUGUGUG (DNA:RNA)
RNA: B1 RNA with C26U, U27G, A29G
DNA 1: CAATCTGAATTCCGGTCTCCC
DNA 2: TGGTGGCTACGACGGGATT
B11: AUGUGCC (DNA:RNA)
RNA: B1 RNA with C26U, U27G, A29G, U30C, G31C
DNA 1: CAATCTGAATTCCGGTCTCCC
DNA 2: TGGTGGCTACGACGGGATT
B12: AUGUGCG (DNA:RNA)
RNA: B1 RNA with C26U, U27G, A29G, U30C
DNA 1: CAATCTGAATTCCGGTCTCCC
DNA 2: TGGTGGCTACGACGGGATT
B13: AUGUGUU (DNA:RNA)
RNA: B1 RNA with C26U, U27G, A29G, G31U
DNA 1: CAATCTGAATTCCGGTCTCCC
DNA 2: TGGTGGCTACGACGGGATT
B14: AUGUGUC (DNA:RNA)
RNA: B1 RNA with C26U, U27G, A29G, G31C
DNA 1: CAATCTGAATTCCGGTCTCCC
DNA 2: TGGTGGCTACGACGGGATT
B15: CAUACAC (DNA:RNA)
RNA: B1 RNA with A25C, C26A, U28A, A29C, U30A, G31C
DNA 1: CAATCTGAATTCCGGTCTCCC
DNA 2: TGGTGGCTACGACGGGATT
B16: GUCUAGC (DNA:RNA)
RNA: B1 RNA with A25G, C26U, U27C, U30G, G31C
DNA 1: CAATCTGAATTCCGGTCTCCC
DNA 2: TGGTGGCTACGACGGGATT
B17: UUCCCGC (DNA:RNA)
RNA: GGGAGACCGGAAUUCAGAUUGUCCUUCCCGCUUAAAUCCCGUCGUAGCCACCA
DNA 1: CAATCTGAATTCCGGTCTCCC
DNA 2: TGGTGGCTACGACGGGATT
B18: CCCGCGA (DNA:RNA)
RNA: B17 RNA with U25C, U26C, C28G, C31A
DNA 1: CAATCTGAATTCCGGTCTCCC
DNA 2: TGGTGGCTACGACGGGATT
B19: CAUUCUU (DNA:RNA)
RNA: B1 RNA with A25C, C26A, A29C, G31U
DNA 1: CAATCTGAATTCCGGTCTCCC
DNA 2: TGGTGGCTACGACGGGATT
B20: AAAGCCC (DNA:RNA)
RNA: B3 RNA with G25A, G26A, U29C, A31C
DNA 1: CAATCTGAATTCCGGTCTCCC
DNA 2: TGGTGGCTACGACGGGATT
B21: ACGCAGA (DNA:RNA)
RNA: B1 RNA with U27G, U28C, U30G, G31A
DNA 1: CAATCTGAATTCCGGTCTCCC
DNA 2: TGGTGGCTACGACGGGATT
B22: ACGCAUA (DNA:RNA)
RNA: B1 RNA with U27G, U28C, G31A
DNA 1: CAATCTGAATTCCGGTCTCCC
DNA 2: TGGTGGCTACGACGGGATT
B23: ACGCAUG (DNA:RNA)
RNA: B1 RNA with U27G, U28C
DNA 1: CAATCTGAATTCCGGTCTCCC
DNA 2: TGGTGGCTACGACGGGATT
B24: ACGCGUC (DNA:RNA)
RNA: B1 RNA with U27G, U28C, A29G, G31C
DNA 1: CAATCTGAATTCCGGTCTCCC
DNA 2: TGGTGGCTACGACGGGATT
B25: ACGCGCA (DNA:RNA)
RNA: B1 RNA with U27G, U28C, A29G, U30C, G31A
DNA 1: CAATCTGAATTCCGGTCTCCC
DNA 2: TGGTGGCTACGACGGGATT
B26: ACGCAUC (DNA:RNA)
RNA: B1 RNA with U27G, U28C, G31C
DNA 1: CAATCTGAATTCCGGTCTCCC
DNA 2: TGGTGGCTACGACGGGATT
B27: UCAUUGC (DNA:RNA)
RNA: B17 RNA with U26C, C27A, C28U, C29U
DNA 1: CAATCTGAATTCCGGTCTCCC
DNA 2: TGGTGGCTACGACGGGATT
B28: GAUAGUG (DNA:RNA)
RNA: B1 RNA with A25G, C26A, U28A, A29G
DNA 1: CAATCTGAATTCCGGTCTCCC
DNA 2: TGGTGGCTACGACGGGATT
B29: CGAUAGA (DNA:RNA)
RNA: B3 RNA with G25C, G28U, U29A, C30G
DNA 1: CAATCTGAATTCCGGTCTCCC
DNA 2: TGGTGGCTACGACGGGATT
B30: UGGUAUC (DNA:RNA)
RNA: B1 RNA with A25U, C26G, U27G, G31C
DNA 1: CAATCTGAATTCCGGTCTCCC
DNA 2: TGGTGGCTACGACGGGATT
B31: UGGUAUG (DNA:RNA)
RNA: B1 RNA with A25U, C26G, U27G
DNA 1: CAATCTGAATTCCGGTCTCCC
DNA 2: TGGTGGCTACGACGGGATT
B32: UGGUAGC (DNA:RNA)
RNA: B17 RNA with U26G, C27G, C28U, C29A
DNA 1: CAATCTGAATTCCGGTCTCCC
DNA 2: TGGTGGCTACGACGGGATT
B33: UGGUAUA (DNA:RNA)
RNA: B1 RNA with A25U, C26G, U27G, G31A
DNA 1: CAATCTGAATTCCGGTCTCCC
DNA 2: TGGTGGCTACGACGGGATT
B34: UGGUAGA (DNA:RNA)
RNA: B1 RNA with A25U, C26G, U27G, U30G, G31A
DNA 1: CAATCTGAATTCCGGTCTCCC
DNA 2: TGGTGGCTACGACGGGATT
B35: UGGUAAA (DNA:RNA)
RNA: B1 RNA with A25U, C26G, U27G, U30A, G31A
DNA 1: CAATCTGAATTCCGGTCTCCC
DNA 2: TGGTGGCTACGACGGGATT

Target: T1, RBFOX1 RRM RbFoxmut (Fox-RRM*)
Experiment: EMSA; HiTS-Eq, 1 nM pool, 10 min; buffer printed only for the single-RNA assays: 10 mM Tris pH 7.5, 150 mM NaCl, 3.4 mM EDTA, 0.001% NP-40, 30 C
Conditions: tags: His6 N-terminal (pET28a); label: 5' 32P
Method in brief: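 A pool of RNA with 7 randomized nucleotides, 5′-radiolabelled and with DNA-annealed flanks, was equilibrated at 1 nM for 10 min in 50 µL with purified RbFox RRM, wild type or mutant, across increasing protein concentrations. Free RNA was separated by 8% native PAGE, excised, reverse-transcribed, barcoded by PCR and sequenced. Relative association constants were obtained from read-count changes of each RNA species versus the control reaction and normalised to the cognate motif.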

Binder | binding signal
B1 | 0.125 KA relative to UGCAUGU
B2 | 0.11 KA relative to UGCAUGU
B3 | 0.0995 KA relative to UGCAUGU
B4 | 0.108 KA relative to UGCAUGU
B5 | 0.0992 KA relative to UGCAUGU
B6 | 0.0738 KA relative to UGCAUGU
B7 | 0.06 KA relative to UGCAUGU
B8 | 0.0749 KA relative to UGCAUGU
B9 | 0.0715 KA relative to UGCAUGU
B10 | 0.443 KA relative to UGCAUGU
B11 | 0.372 KA relative to UGCAUGU
B12 | 0.231 KA relative to UGCAUGU
B13 | 0.174 KA relative to UGCAUGU
B14 | 0.289 KA relative to UGCAUGU
B15 | 0.0927 KA relative to UGCAUGU
B16 | 0.0934 KA relative to UGCAUGU
B17 | 0.0732 KA relative to UGCAUGU
B18 | 0.0823 KA relative to UGCAUGU

Binder | binding signal
B19 | 0.101 KA relative to UGCAUGU
B20 | 0.066 KA relative to UGCAUGU
B21 | 0.106 KA relative to UGCAUGU
B22 | 0.152 KA relative to UGCAUGU
B23 | 0.844 KA relative to UGCAUGU
B24 | 0.0969 KA relative to UGCAUGU
B25 | 0.15 KA relative to UGCAUGU
B26 | 0.355 KA relative to UGCAUGU
B27 | 0.12 KA relative to UGCAUGU
B28 | 0.126 KA relative to UGCAUGU
B29 | 0.101 KA relative to UGCAUGU
B30 | 0.356 KA relative to UGCAUGU
B31 | 1.27 KA relative to UGCAUGU
B32 | 0.102 KA relative to UGCAUGU
B33 | 0.157 KA relative to UGCAUGU
B34 | 0.128 KA relative to UGCAUGU
B35 | 0.0843 KA relative to UGCAUGU

From paper PMC9911399, “Two distinct binding modes provide the RNA-binding protein RbFox with extraordinary sequence specificity”
